Each structure is given as a SMILES string. About 500 (1.3%) of roughly 39,000 compounds were called active. The entries come from a sample that favours actives as a whole.

For this assay, the system named is S. aureus RN4220. Briefly: growth inhibition call (relative growth <= 0.2). The note with it: 50 µM.
As for `CC(C)NC(=O)Nc1ccc2c(c1)CC(=O)N([C@@H](C)CO)C[C@@H](C)[C@@H](CN(C)S(=O)(=O)c1ccc(F)cc1)O2`, the growth inhibition call is “inactive”.
Then `NCc1ccccc1-n1cccn1`, with “inactive”; and `C=CCOC(=O)[C@H]1[C@@H]2C(=O)O[C@@H](c3ccccc3)[C@@H](c3ccccc3)N2[C@@H](c2ccc(OCCOC(=O)[C@H]3C[C@H]4C(=O)N[C@@H](CC(C)C)C(=O)N4[C@H]3c3cccc(OCCO)c3)cc2)[C@]12C(=O)Nc1ccc(I)cc12`, with “inactive”.
Then `COc1ccc(S(=O)(=O)N(C)C[C@@H]2Oc3c(NS(=O)(=O)c4ccc(C)cc4)cccc3C(=O)N([C@H](C)CO)C[C@@H]2C)cc1`, with “inactive”.
Turning to `C[C@@H]1CN([C@H](C)CO)C(=O)c2cccc(NC(=O)Nc3ccc(C(F)(F)F)cc3)c2O[C@@H]1CN(C)C(=O)Nc1cccc2ccccc12`, the growth inhibition call is “inactive”.
To `C=CC[C@@H](CC(=O)N(CCO)Cc1ccccc1)C(=O)NCCOC(=O)[C@@H](CC=C)CC(=O)OC(C)(C)C` belongs “inactive”; to `CS(=O)(=O)NCc1cnc2n1CCN(C(=O)[C@H]1CCOC1)CC2`, “inactive”.
Then `CCN(CC)C(C)CN1c2ccccc2Sc2ccccc21.Cl` (stereo not drawn), with “inactive”.
Then `COC(=O)c1c(C)c2c(c(C)c1O)OC(=O)c1c(C)c(Cl)c(O)c(Cl)c1O2`, with “active”; and `C[C@H](CO)N1C[C@H](C)[C@@H](CN(C)Cc2ccc(C(F)(F)F)cc2)Oc2ccc(NC(=O)C3CCCCC3)cc2C1=O`, with “inactive”; and `COc1nc(N)nc2c1ncn2[C@@H]1O[C@H](CO)[C@@H](O)[C@@H]1O`, with “inactive”.
As for `CO[C@@H]1CN(C)C(=O)c2ccc(NC(=O)C3CC3)cc2OC[C@@H](C)N(C(=O)Nc2ccc(C(F)(F)F)cc2)C[C@H]1C`, the growth inhibition call is “inactive”.
To `COc1ccc(S(=O)(=O)N(C)C[C@H]2OCCCC[C@@H](C)Oc3ccc(NC(=O)Nc4ccc(F)cc4)cc3C(=O)N([C@@H](C)CO)C[C@H]2C)cc1` belongs “inactive”; to `Cl.N=C(NN=Cc1ccc(Cl)cc1)NN=Cc1ccc(Cl)cc1`, “inactive”; to `COC(=O)c1c(-c2c(Cl)cccc2Cl)noc1-c1cnn(-c2cccc(Cl)c2)c1C(F)(F)F`, “inactive”.
Then `C[C@H]1OC(=O)c2c(O)ccc(O)c2[C@H]1O`, with “inactive”.
To `NCC[S@@](=O)c1c(-c2ccc(F)cc2)[nH]c2ccccc12` belongs “inactive”; to `O=C1O[C@H](c2ccccc2)[C@H](c2ccccc2)N2[C@H]1[C@@H](C(=O)O)[C@]1(C(=O)Nc3ccc(C#CC4=CCCCC4)cc31)[C@H]2c1ccc(O)cc1`, “active”.
Regarding `COc1ccc(S(=O)(=O)Nc2ccc3c(c2)C(=O)N([C@H](C)CO)C[C@@H](C)[C@@H](CN(C)C(=O)C2CCCCC2)OCCCC[C@@H](C)O3)cc1`, the growth inhibition call was “inactive”.
To `C=CC[C@H](CC(=O)NCCO)C(=O)N[C@H](COC(=O)[C@@H](CC=C)CC(=O)OC(C)(C)C)Cc1ccccc1` belongs “inactive”.
As to `Cc1noc(C)c1NC(=O)Nc1cccc2c1O[C@@H](CN(C)C(=O)Nc1ccc(C(F)(F)F)cc1)[C@@H](C)CN([C@H](C)CO)C2=O`, the growth inhibition call is “inactive”.
To `CN[C@H]1CC[C@@H](c2ccc(Cl)c(Cl)c2)c2ccccc21` belongs “inactive”; to `O=C(N[C@@H](c1ccc(-c2ccccc2)cc1)c1cnccn1)C1CCN(CCOc2ccc(F)cc2)CC1`, “active”; to `CC(C)(C)[S@@+]([O-])N1Cc2cc(C(=O)O)nc(-c3ccc(Br)cc3)c2[C@H]1CCO[Si](C)(C)C(C)(C)C`, “active”.
With `COc1cc(C)c(C(=O)Oc2cc(C)c(C(=O)O)c(O)c2)c(O)c1`, the growth inhibition call is “inactive”.
To `COc1ccc2[nH]c(=O)[nH]c(=O)c2c1` belongs “active”.
With `C[C@@H](O)[C@@H](O)[C@@H](O)C/C=N/NC(=O)CCCCCCC(=O)NO`, the growth inhibition call is “inactive”.
Then `C[C@H](CO)N1C[C@H](C)[C@@H](CN(C)C(=O)Nc2ccc(C(F)(F)F)cc2)Oc2c(NC(=O)Nc3ccccc3)cccc2C1=O`, with “inactive”; and `C[C@H](CO)N1C[C@H](C)[C@@H](CN(C)CC2CC2)Oc2ccc(NS(=O)(=O)c3cccs3)cc2C1=O`, with “inactive”; and `C[C@@H]1CN([C@@H](C)CO)C(=O)c2cc(NS(=O)(=O)c3ccc(Cl)cc3)ccc2O[C@@H](C)CCCCO[C@@H]1CN(C)Cc1ccccc1`, with “inactive”.
Then `CON=C(C(=O)NC1C(=O)N2C(C(=O)OCOC(=O)C(C)(C)C)=C(C=Cc3scnc3C)CSC12)c1csc(N)n1` (stereo not drawn), with “active”.
Then `COc1cccc(S(=O)(=O)N(C)C[C@H]2OCc3cn(nn3)CCCC(=O)N([C@H](C)CO)C[C@@H]2C)c1`, with “inactive”.
Turning to `C[C@@H](OC[C@@]1(c2ccccc2)CC[C@]2(CCC(=O)N2)CN1)c1cc(C(F)(F)F)cc(C(F)(F)F)c1`, the growth inhibition call is “active”.
Then `C[C@@H]1CCCCO[C@H](CN(C)CC2CC2)[C@H](C)CN([C@@H](C)CO)C(=O)c2cc(NC(=O)Nc3ccc(C(F)(F)F)cc3)ccc2O1`, with “active”; and `Cc1cnccc1CN1C[C@H](C(=O)O)CC1=O`, with “inactive”; and `Cc1cccnc1[C@@H](NC(=O)C1CCN(Cc2ccc(Oc3ccccc3)cc2)CC1)c1ccc(F)cc1`, with “inactive”.
Then `CC(C)(Sc1ccc(CCN(CCCCC2CCCCC2)C(=O)NC2CCCCC2)cc1)C(=O)O`, with “active”.
Then `O=C(N[C@H]1CC[C@@H](CC(=O)N2CCOCC2)O[C@H]1CO)c1ccc2c(c1)OCO2`, with “inactive”; and `C[C@H](CO)N1C[C@H](C)[C@H](CN(C)Cc2ccc(Cl)c(Cl)c2)Oc2ccc(NC(=O)Nc3ccc(F)cc3)cc2CC1=O`, with “inactive”.
Consider `COc1ccc(C2=N[C@@H](c3ccc(Cl)cc3)[C@@H](c3ccc(Cl)cc3)N2C(=O)N2CCNC(=O)C2)c(OC(C)C)c1`, for which the growth inhibition call was “active”.
To `C[C@H](CO)N1C[C@H](C)[C@@H](CN(C)S(=O)(=O)c2cn(C)cn2)Oc2ccc(NC(=O)C3CC3)cc2C1=O` belongs “inactive”; to `C[C@H]1CN([C@@H](C)CO)C(=O)c2cc(NC(=O)CCCN(C)C)ccc2O[C@@H]1CN(C)C(=O)Nc1ccc(F)cc1`, “inactive”.
Then `COCC#Cc1ccc([C@H]2[C@H]3CN(C(=O)c4ccncc4)CC(=O)N3[C@H]2CO)cc1`, with “inactive”; and `OC[C@H]1O[C@@H]2O[C@H]3[C@H](O)[C@@H](O)[C@@H](O[C@H]4[C@H](O)[C@@H](O)[C@@H](O[C@H]5[C@H](O)[C@@H](O)[C@@H](O[C@H]6[C@H](O)[C@@H](O)[C@@H](O[C@H]7[C@H](O)[C@@H](O)[C@@H](O[C@H]1[C@H](O)[C@H]2O)O[C@@H]7CO)O[C@@H]6CO)O[C@@H]5CO)O[C@@H]4CO)O[C@@H]3CO`, with “inactive”; and `Cc1ccc(S(=O)(=O)N(C)C[C@H]2Oc3c(NC(=O)Nc4ccc(C(F)(F)F)cc4)cccc3C(=O)N([C@H](C)CO)C[C@H]2C)cc1`, with “inactive”.
Consider `CCCCCCCCCCCCC[N+](C)(C)Cc1ccccc1.O.[Cl-]`, for which the growth inhibition call was “inactive”.
To `CC[C@@H](C)SSc1ncc[nH]1` belongs “active”; to `O=C1OC2(c3ccc(O)cc3Oc3cc(O)ccc32)c2ccccc21`, “inactive”.
Then `O=C1C=CC(=O)N1`, with “active”; and `C[C@H](CO)N1C[C@H](C)[C@H](CN(C)CC2CCCCC2)Oc2ccc(NC(=O)Nc3ccc(C(F)(F)F)cc3)cc2C1=O`, with “active”.
Then `CN1CCN(C(=O)C[C@H]2CC[C@H]3[C@@H](COc4ccc(NC(=O)c5cscn5)cc4C(=O)N3C)O2)CC1`, with “inactive”.
Turning to `C[C@@H]1CN([C@@H](C)CO)C(=O)c2cc(NS(=O)(=O)c3cn(C)cn3)ccc2O[C@@H]1CN(C)S(=O)(=O)c1cccs1`, the growth inhibition call was “inactive”.
To `COc1ccc(NC(=O)Nc2cccc3c2O[C@H](CN(C)S(C)(=O)=O)[C@H](C)CN([C@@H](C)CO)C3=O)cc1` belongs “inactive”; to `CCOc1nc2cccc(C(=O)O[C@@H](C)OC(=O)OC3CCCCC3)c2n1Cc1ccc(-c2ccccc2-c2nn[nH]n2)cc1`, “active”.
For `C[C@H](CO)N1C[C@H](C)[C@H](CN(C)Cc2ccc(C(=O)Nc3ccccc3N)cc2)Oc2ccc(NC(=O)Cn3cnnn3)cc2C1=O`, the growth inhibition call is “inactive”.
Consider `C[C@H](CO)N1C[C@H](C)[C@H](CN(C)S(=O)(=O)c2ccc(Cl)cc2)Oc2c(NC(=O)C3CCOCC3)cccc2C1=O`, for which the growth inhibition call was “inactive”.
To `CO[C@@H]1CN(C)C(=O)c2ccc(NC(=O)c3ccc(F)cc3)cc2OC[C@@H](C)N(C(=O)CN(C)C)C[C@@H]1C` belongs “inactive”; to `COc1ccc(NC(=O)N2CCCCN3[C@H](CN(C)C(C)=O)[C@H](c4ccc(C#Cc5ccccc5)cc4)[C@@H]3C2)cc1`, “inactive”.
On to `COc1ccc(NC(=O)N(C)C[C@H]2Oc3c(NC(=O)c4cc(C)nn4C)cccc3C(=O)N([C@H](C)CO)C[C@H]2C)cc1`, for which the growth inhibition call was “inactive”.
For the compound `Cc1ccc(S(=O)(=O)N(C)C[C@@H]2OCCCC[C@H](C)Oc3ccc(NC(=O)C4CCCCC4)cc3C(=O)N([C@@H](C)CO)C[C@@H]2C)cc1`, the growth inhibition call is “inactive”.
To `CC(=O)N1[C@H](CO)[C@H](c2ccccc2)[C@H]1CNC(=O)CN1CCOCC1` belongs “inactive”; to `CO[C@@H]1[C@@H](OC(=O)c2ccc(C)[nH]2)[C@@H](O)[C@@H](Oc2ccc3c(c2C)OC(=O)[C@H](NC(=O)c2[nH]cc(CC(=O)Nc4cc5ccc(O[C@@H]6OC(C)(C)[C@H](OC)[C@@H](OC(=O)c7ccc(C)[nH]7)[C@H]6O)c(C)c5oc4=O)c2C)C3)CC1(C)C`, “inactive”; to `C[C@@H]1CCCCO[C@@H](CN(C)Cc2ccncc2)[C@@H](C)CN([C@@H](C)CO)C(=O)c2cc(NC(=O)Nc3ccc4c(c3)OCO4)ccc2O1`, “inactive”.
Then `CC1=C(C(=O)O)N2C(=O)C(NC(=O)C(N)c3ccc(O)cc3)C2SC1` (stereo not drawn), with “inactive”.
To `C[C@@H]1CN([C@@H](C)CO)C(=O)CCCn2nncc2CO[C@@H]1CN(C)C(=O)Nc1ccc(C(F)(F)F)cc1` belongs “inactive”; to `CCCCOC(=O)[C@@H](N)CCC(=O)O`, “inactive”.
Consider `C[C@H](CO)N1C[C@H](C)[C@@H](CN(C)S(=O)(=O)c2ccccc2)OCCCC[C@H](C)Oc2ccc(NC(=O)c3ccccc3)cc2C1=O`, for which the growth inhibition call was “inactive”.
Take `C[C@H](CO)N1C[C@H](C)[C@H](CN(C)C(=O)Nc2ccc(C(F)(F)F)cc2)Oc2c(NC(=O)Nc3ccc(F)cc3)cccc2C1=O`: the growth inhibition call was “inactive”.

Source of the values: the antibiotic and cytotoxicity screens of Wong et al. (2023).
